Assay outcomes (PubChem BioAssay)
Shown are actives, neighbours in structure and some others; about 19% of the full set was active somewhere.
HT1080NT lethal: kills 2HG-producing HT-1080-NT fibrosarcoma cells. HT-1080-NT fibrosarcoma viability, CellTiter-Glo ATP luminescence, 48 h. Potency, µM (top dose mostly 46.1 µM), most hits filed as cytotoxic. actives 1.6% (n = 360,000). AID 686970;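 further: NT is the 2HG producing partner of a matched IDH1 knockdown line; nearly all actives have a fitted effect of over 55% in size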
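Luminescent CellTiter-Glo readout after 48 hours of compound exposure at 37 degrees C defined viability of HT-1080-NT cells. Activity was normalized to DMSO wells and cell-free media wells; concentration-response curves were fitted and assigned curve classes.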
KB-V1 cytotox: kills drug-selected multidrug resistant KB-V1 cells; AID 1347076; Potency, µM (series often up to 46.1 µM), hits mostly cytotoxic; KB-V1 MDR cells viability, CellTiter-Glo, 72 h; actives 3.4% (n = 400,000); further: nearly all actives have a fitted effect of over 60% in size
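In this primary screen, KB-V1 cells overexpressing P-gp are incubated with library compounds (lowest to highest concentration) for 72 h at 37 degrees C before a luminescent ATP viability read.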
DT40 TDP1 CPT: growth inhibition of DT40 Tdp1-/-;hTDP1 cells with camptothecin (screen for TDP1 inhibitors); Potency, µM (doses to about 46.2 µM), actives largely listed as inhibitors; actives 12% (n = 420,000); chicken DT40 Tdp1-/-;hTDP1 cells + 20 nM CPT, ATP luminescence, 48 h; further: nearly all actives have a fitted effect of over 55% in size
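Chicken DT40 Tdp1-/- cells complemented with human TDP1, 400 cells/well, exposed to compounds plus 20 nM camptothecin for at least 48 h at 37 C; viability read as ATP content by CellTiter-Glo luminescence.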
DT40 TDP1 no CPT: qHTS for Inhibitors of human tyrosyl-DNA phosphodiesterase 1 (TDP1): qHTS in cells in absence of CPT | actives 15% (n = 420,000) | AID 686978, 2013 | Potency, µM (doses to about 46.2 µM), usual class: inhibitors | DT40 Tdp1-/- hTDP1 cells, no CPT, ATP luminescence, 48 h; further: nearly all actives have a fitted effect of over 55% in size
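Luminescent ATP content (CellTiter-Glo) served as the growth readout. Knockout chicken DT40 cells expressing human TDP1 were exposed to compounds without camptothecin for a minimum 48 hr at 37 °C.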
KB-3-1 cytotox: KB-3-1 parental cell cytotoxicity; actives 1.4% (n = 400,000); Potency, µM (doses to about 46.1 µM), usual class: cytotoxic; KB-3-1 viability, CellTiter-Glo ATP luminescence, 72 h; AID 1347075; further: nearly all actives have a fitted effect of over 60% in size
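Cytotoxicity in the drug-sensitive parental line KB-3-1 was scored as loss of CellTiter-Glo luminescence following 72 h incubation with compound. Values come from curve fitting of normalized concentration-response data.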
HT1080 IDH1KD tx: HT-1080 IDH1 knockdown cell toxicity (counter line) | Potency, µM (highest dose often 46.1 µM), most hits filed as cytotoxic | AID 686971 | actives 2% (n = 360,000) | HT-1080 IDH1 knockdown viability, ATP luminescence, 48 h
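In this qHTS, HT-1080 cells depleted of IDH1 are exposed for 48 h at 37 °C to compound titrations. Toxicity is scored from CellTiter-Glo luminescence, with DMSO as full viability and medium alone as none.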
A number is an active result; i = inactive; ? = inconclusive; nt = no result shown; [ ] = dose if it differs, or a comment. The call rests on the fitted dose curve; in most records, active means well fitted curve in the direction sought with a large enough effect; inconclusive means small, poorly fitted or top-dose-only effect, or another doubt; inactive means no such curve, though single readings can be large; an effect the other way counts as inactive or inconclusive.

SMILES	HT1080NT lethal	KB-V1 cytotox	DT40 TDP1 CPT	DT40 TDP1 no CPT	KB-3-1 cytotox	HT1080 IDH1KD tx
CCN(CC)C(=O)C1c2ccccc2Oc2ccccc21	i	i	?	?	i	i
COc1ccc([C@H]2/C=C\CN(S(=O)(=O)c3ccc4ccccc4c3)[C@@H](C)C(=O)N2Cc2ccc(F)cc2)cc1	i	i	?	?	i	i
CN1/C(=C/C(=S)NC(=O)C2(C)CC2(Cl)Cl)C(C)(C)c2ccccc21 (stereo not drawn)	i	i	?	23.1µM	i	i
CCCCOc1ccc(S(=O)(=O)Nc2cc(OC)ccc2OC)cc1	?	?	?	16µM	i	i
O=C(c1ccc(F)cc1)N1CCN(c2ncccn2)CC1	i	i	i	i	i	i
CC1CN(C(=O)COC(=O)c2cncc(Br)c2)CC(C)O1 (stereo not drawn)	i	i	i	i	i	i
C=CCOc1nc2c(c(=O)n(Cc3ccc(Cl)c(Cl)c3)c(=O)n2C)n1C	i	?	16.4µM	23.1µM	i	i
CC1CCCCN1C(=O)CSc1nnc(Cc2ccccc2)n1C (stereo not drawn)	i	i	i	i	i	i
CCOC(=O)c1c(-c2ccccc2)oc2ccc(NS(=O)(=O)c3cc(C)c(C)cc3C)cc12	nt	i	18µM	10µM	i	nt
COc1ccc(NC(=O)c2ccc3c(c2)sc2nc(-c4ccc(OC)cc4)cn23)cc1	nt	nt	i	i	nt	nt
CC(=O)Nc1cccc(NC(=O)CSc2nnc3ccccn23)c1	i	i	i	i	i	i
CCCC(=O)NCCc1nc2ccccc2n1CC(=O)c1ccccc1	i	i	i	i	i	i
CCCCCCOc1ccc(N2C(=O)CC(N3CCN(CCN=CC4C(=O)CC(C)(C)CC4=O)CC3)C2=O)cc1 (stereo not drawn)	i	i	?	23µM	i	i
O=C(CN1CCOCC1)Nc1ccccc1Sc1ccc(Cl)cc1	i	?	?	6.5µM	i	i
CCCc1nc2ccc(C)cn2c1Cc1ccc(OC)cc1C	i	i	13µM	23.1µM	i	i
Cc1nc2c(sc3nc(N4CCOCC4)c4c(c32)CC(C)(C)OC4)c(-c2ccccc2)c1C(=O)O	i	i	26µM	?	i	i
COc1ccc(O)c(-c2cc(-c3cccc(Br)c3)n[nH]2)c1	?	?	?	16µM	i	?
CCOc1ccc(N2C(=O)CC(N3CCN(c4ccc(C(=O)c5ccncc5)cc4)CC3)C2=O)cc1 (stereo not drawn)	i	i	?	21µM	i	i
CC1(C(=O)NS(=O)(=O)c2ccc(Cl)s2)CCN1C(=O)Cc1ccc(-c2ccccc2)cc1 (stereo not drawn)	i	i	i	i	i	i
O=C(CNC(=O)c1ccccc1F)NCCN1C(=O)S/C(=C\c2ccccc2Cl)C1=O	i	?	i	?	i	i
COc1cccc(OC)c1OCCOc1ccccc1OC(C)C	i	i	?	?	i	i
CC(C)c1cc(-c2nc(-c3ccc(Cl)cc3)no2)n[nH]1	nt	i	20.6µM	20.6µM	i	nt
O=S1(=O)CCN(Cc2cccc(C(F)(F)F)c2)CC1	i	i	i	?	i	i
CCOC(=O)C(=O)N(C)c1c(CC)nc2c(OCc3cccc(Cl)c3)cccn12	i	i	16.4µM	?	i	i
Cc1cccc(N2CN(Cc3ccco3)CNC2=S)c1C	i	i	i	i	i	i
SMILES	HT1080NT lethal	KB-V1 cytotox	DT40 TDP1 CPT	DT40 TDP1 no CPT	KB-3-1 cytotox	HT1080 IDH1KD tx
COC(=O)CNC(c1ccccc1)c1cc(Cl)ccc1NC(=O)c1cccc(Cl)c1 (stereo not drawn)	i	5.2µM	?	?	i	i
CC1=C(C(=O)N2CCCCCC2)CC(CC(=O)NCCc2ccccn2)C(=O)N1CCCN1CCCC1=O (stereo not drawn)	i	i	?	i	nt	i
CCC(C)NC(=O)c1cnn(-c2ccc(Cl)cc2)c1C1CCN(C(=O)OC(C)(C)C)CC1 (stereo not drawn)	nt	i	?	?	i	nt
CCc1ccc(NC(=O)CCCc2nnc3n(C(C)CC)c(=O)c4sccc4n23)cc1 (stereo not drawn)	nt	nt	i	i	nt	nt
Cc1cccc(Cc2c(C)nc3c(C(=O)N4CCN(Cc5ccc6c(c5)OCO6)CC4)cnn3c2C)c1	?	i	?	?	i	i
O=C(CSc1nc(O)c(C/C=C/c2ccccc2)c(=O)[nH]1)Nc1cccc(F)c1	nt	i	i	i	i	nt
CCOC(=O)c1ccc(-n2c(CN3CCOCC3)nc3ccc([N+](=O)[O-])cc3c2=O)cc1	i	i	i	i	i	i
CN(C)CCCN(C(=O)c1ccc(S(=O)(=O)N2CCCCCC2)cc1)c1nc2cc3c(cc2s1)OCO3	i	i	?	?	i	i
CCOc1ccccc1N1CC(C(=O)Nc2cccc(S(=O)(=O)N3CCCCC3)c2)CC1=O (stereo not drawn)	i	i	?	23.1µM	i	i
O=C(N/N=C/c1c[nH]c2ccccc12)c1cc(-c2ccc3ccccc3c2)n[nH]1	7.3µM	?	3.7µM	?	?	5.8µM
Cc1cc(NC(=O)C2CCCC2)nc2c1c(=O)oc1ccccc12	i	?	?	18µM	i	i
COC(=O)CNC(c1ccccc1)c1cc(Br)ccc1NC(=O)c1ccccc1 (stereo not drawn)	nt	i	21µM	?	i	nt
C/C(=N\Nc1ccc(C(=O)c2c(C)cc3ccccn23)cc1[N+](=O)[O-])c1ccc(O)cc1	i	?	?	?	i	i
O=C(NCCN1C(=O)S/C(=C\c2ccccc2F)C1=O)C1=COCCO1	?	9.2µM	?	2.9µM	?	12µM
CCOc1ccc(N(CC(=O)NC(C(C)C)C(C)C)S(=O)(=O)c2ccc(OC)c(OC)c2)cc1	i	i	?	23µM	i	i
Cc1ccc(Nc2nc(C)cc(C)n2)c(Br)c1	i	i	i	i	i	i
Cc1cc(N/N=C/c2cccc(Cl)c2)nc(-n2nc(C)cc2C)n1	?	?	0.58µM	0.82µM	i	?
O=C(N[C@@H](Cc1ccccc1)C(=O)CCl)OCc1ccccc1	6.5µM	23µM	2.3µM	2.3µM	?	21µM
CCCS(=O)(=O)Nc1ccc(N2CCCCC2)c(S(=O)(=O)Nc2ccccc2OC)c1	i	i	?	16µM	i	i
O=C(CSc1nnc(COc2ccccc2)n1Cc1ccco1)NCc1ccco1	i	i	i	i	i	i
COc1ccc(C=CC(=O)c2ccc(OC)c(OC)c2O)cc1OC	?	?	?	?	i	26µM
Cn1c(SCc2cccnc2)nc2c(c1=O)SCC2	i	?	i	i	i	i
Cc1cc(C)cc(CC(=O)N2CCC2(C)C(=O)NS(=O)(=O)c2ccc(Br)cc2)c1 (stereo not drawn)	i	i	i	i	i	i
